Source: PubChem BioAssay AID1347073 (National Center for Advancing Translational Sciences (NCATS), 2019)
Among all 45,000 compounds or so, about 200 (0.44%) were called active. Another 7% or so got no clear call; they are omitted. This excerpt belongs to a sample that is enriched for actives. Unmarked numbers belong to inactive results. The call rests on the fitted dose curve; in most records, active means well fitted activation curve with a large enough effect; inconclusive means small, poorly fitted or top-dose-only effect; inactive means no such curve, though single readings can be large or run the other way.

Assay: qHTS of TDP-43 Inhibitors: NCGC Sytravon Library Screen; further: nearly all actives have a fitted effect of over 55% in size; on growth rescue (activation): 0% is about no effect
Conditions: yeast TDP-43 toxicity rescue, BacTiter-Glo growth, 24 h; series mostly up to 46.1 µM; growth rescue (activation): at the top concentration
Excerpt: The goal of this project is to identify new chemical probes capable of reversing the toxicity associated with TDP-43 which is associated with frontotemporal lobar degeneration and amyotrophic lateral sclerosis. These compounds will provide a complementary approach to deciphering the tangled mechanisms of toxicity and protection that we have uncovered through genome-wide genetic screens and are beginning to uncover in a large-scale proteomics analysis with mass spectroscopy. To this end, a miniaturized assay was developed to be screened against the Molecular Libraries Small Molecule Repository (MLSMR) to discover TDP-43 inhibitors. Please note that in the set-up this yeast-based assay compounds that inhibit as TDP-43, have a read-out as activators. NIH Chemical Genomics Center [NCGC] NIH Molecular Libraries Probe Centers Network [MLPCN] Assay Submitter (PI): Susan Lindquist, Whitehead Institute/MIT MLPCN Grant: R21 NS060957
Dispense 2.5 microL yeast galactose medium per 1536-well plate, pin compound, dispense 2.5 microL TDP-43 expressing yeast in galactose medium at OD600=0.02 (pregrown in raffinose medium to mid-log phase) per well, incubate for 24 hr at 30 deg C, and cell growth will be measured using 5 microL of Bactiter/Glo reagent to entire plate and read using Luminescence Protocol in ViewLux.
Potency means the concentration at half of the fitted maximal effect.

SMILES | growth rescue (activation) | Potency
CCC1CCCCN1C(=O)CSc1nc2c(c(=O)n(C)c(=O)n2C)n1C (configuration not stated) | -3.65% | –
O=C(O)c1ccc(/C=N/NC(=O)c2ccc(Br)cc2)cc1 | 8.15% | –
Cc1noc(C)c1-c1ccc(C(=O)NCc2ccncc2)c2occc12 | -0.761% | –
Cc1cc(C)cc(NC(=O)CSc2ccccc2)c1 | 13.4% | –
COc1ccc(NC(=O)C2(C)Cc3c(-c4cccc(NC(C)=O)c4)ccnc3O2)cc1 (configuration not stated) | -1.39% | –
CCOc1ccccc1/C=N/Nc1nc2ccccc2o1 | 15.2% | –
Cc1cc(C)cc(N(CC(=O)NC2CCCC2)C(=O)CCC(=O)Nc2nccs2)c1 | 4.02% | –
CC(C)CN1CCNC(=O)C1CC(=O)N(C)CC1CCOCC1 (configuration not stated) | -15.8% | –
COCCNC(=O)C1(C)CCCN(Cc2cccc(F)c2)C1 (configuration not stated) | -16.4% | –
COc1ccc(C(=O)OCc2cc(=O)n3ccsc3n2)cc1F | 21.7% | –
COc1ccc(-n2cnnc2SCC(=O)Nc2cccc(S(N)(=O)=O)c2)cc1 | -0.153% | –
CC(CC(=O)N1CCN(S(=O)(=O)c2ccccc2)CC1)n1cncn1 (configuration not stated) | -14.2% | –
CC(C)(C)c1nnc2sc(SCC(O)=C(C#N)c3nc4ccccc4[nH]3)nn2c1=O | 2.04% | –
O=C(COc1ccc(Br)cc1F)NCC1(N2CCCCC2)CCCCC1 | -1.19% | –
Cc1nc2c(OCc3cccc(Cl)c3)cccn2c1N(C)CC1CC1 | 7.14% | –
COc1ccc(N2CCN(C(=O)C3CCN(C(=O)c4ccccc4Cl)CC3)CC2)cc1 | 9.74% | –
CCN(CC(=O)NCc1ccco1)S(=O)(=O)c1ccc(F)cc1 | -6% | –
CC1(C(=O)NCc2ccc3c(c2)OCO3)CCN1C(=O)Cc1cccc2ccccc12 (configuration not stated) | 22.8% | –
O=C(NCCc1ccc(F)cc1)c1n[nH]c2ccccc12 | 28.9% | –
Cc1cc(C)cc(N(CC(=O)NCCSCc2ccco2)S(C)(=O)=O)c1 | -12.8% | –
COc1ccc(CCNC2=CC(=O)CC(C)(C)C2)cc1 | -5.94% | –
CCN(CC(=O)NC(C)C)C(=O)c1cc(S(=O)(=O)N2CCCCC2)ccc1N1CCCCC1 | 5.21% | –
O=C(NCCc1ccccc1)c1ccc2c(c1)N(Cc1ccccc1)C(=O)c1ccccc1S2(=O)=O | 14% | –

SMILES | growth rescue (activation) | Potency
COc1ccc(NC(=O)C2Cc3c(-c4ccc(Cl)cc4)ccnc3O2)cc1 (configuration not stated) | – | 20 µM (active)
Cc1ccc(N2C(=O)CN=C2Nc2nc(C)cc(C)n2)cc1 | -13.7% | –
COc1ccc(CN2CCC(C)(Oc3cccc(F)c3)C2)c2ccccc12 (configuration not stated) | -7.83% | –
O=C(C1CCN(Cc2ccc(Cl)cc2)CC1)N1CCN(Cc2ccc3c(c2)OCO3)CC1 | 14.4% | –
O=C(O)C(F)(F)C(NCc1ccccc1)c1ccccc1 (configuration not stated) | -7.2% | –
COc1ccc(NC(=O)N2CCCC(C(=O)Nc3ccccc3OC)C2)cc1 (configuration not stated) | 18.1% | –
COc1ccc(-c2n[nH]c(C)c2-c2ccccc2OC)c(O)c1 | -0.59% | –
COc1cc(C(=O)OCc2cc(=O)n3ccsc3n2)ccc1OC(C)C | 16.8% | –
O=S(=O)(Nc1ncnc2sccc12)c1cccc(F)c1 | 19.2% | –
Cc1cccc(NC(=O)c2nc(S(=O)(=O)Cc3ccccc3)ncc2Cl)c1 | – | 12.6 µM (active)
CC(=O)Nc1ccc(NC(=S)NC(=O)c2ccc([N+](=O)[O-])c(C)c2)cc1 | 12.6% | –
O=C(O)c1cccc(S(=O)(=O)Nc2ccc(O)cc2Sc2nc3ccccc3s2)c1 | 8.39% | –
Cc1cc(C)nc(N/N=C/c2c(C)oc3ccccc23)n1 | 13.5% | –
CCc1cc(-c2nnc(SCC(=O)NC3CC3)n2C)cs1 | 0.827% | –
CCn1cc(C(=O)NCC(=O)NC(C)(C)CO)c(=O)c2cc3c(cc21)OCO3 | 6.6% | –
COc1ccc(CNc2ncnc3ccccc23)cc1 | -6.94% | –
O=C(O)CC/C(=C\c1cc2c(cc1Br)OCO2)c1nc2ccccc2s1 | 14.9% | –
O=C(c1cnccn1)N1CCN(S(=O)(=O)c2cccc(Cl)c2)CC1 | 12.7% | –
O=C(NC1CCCC1)C(c1c(F)cccc1Cl)N(C(=O)c1csnn1)C1CC1 (configuration not stated) | 13.1% | –
COCCNC(=O)CSc1nc2sccc2c(=O)n1-c1ccccc1 | 1.63% | –
COc1cccc(CC(=O)Nc2nc(-c3ccc(OC)c(OC)c3)cs2)c1 | 14.4% | –
Cc1ccc(NC(=O)c2ccc(Cl)nc2)cc1S(=O)(=O)N1CCOCC1 | 1.92% | –
O=C(CCn1c(=O)c2sccc2n(Cc2ccc(F)cc2)c1=O)NCc1ccc2c(c1)OCO2 | 11% | –

SMILES | growth rescue (activation) | Potency
O=C(Cc1ccccc1)Nc1c(Cl)ccc2nsnc12 | -0.414% | –
CCOc1ccccc1Oc1cn[nH]c1-c1ccc(OC)cc1O | – | 15.8 µM (active)
O=C(Nc1ccccc1)/C(=C\c1ccco1)NC(=O)c1ccco1 | 2% | –
O=[N+]([O-])c1ccc(N2CCN(c3ccc(O)cc3)CC2)c(Cl)c1 | – | 12.6 µM (active)
CN(C)C(CNC(=O)c1cccc(C#N)c1)c1ccco1 (configuration not stated) | -1.02% | –
O=C(COC(=O)c1ccc([N+](=O)[O-])o1)NC12CC3CC(CC(C3)C1)C2 | 9.8% | –
COc1ccc(CN(C)Cc2nc3cc(OC)c(OC)cc3c(=O)[nH]2)c(OC)c1 | 5.3% | –
CN(C)c1ccnc(Nc2ccc(F)cc2)c1C#N | 9.98% | –
CCOC(=O)Cc1csc(SCc2cc(=O)oc3cc(O)ccc23)n1 | 2.23% | –
CCCSc1ncc(Cl)c(C(=O)Nc2c(C(=O)Nc3ccccc3)oc3ccccc23)n1 | 5.87% | –
O=C(c1cccs1)N(Cc1cc2ccccc2[nH]c1=O)CC1CCCO1 (configuration not stated) | -0.588% | –
Cc1ccc(C(=O)NNC(=O)CSc2nnc3ccccn23)cc1 | 5.26% | –
Cc1nc(C(F)(F)F)ccc1C(=O)N1CCC1(C)C(=O)NS(=O)(=O)c1ccccc1 (configuration not stated) | 14% | –
CCOc1cc(NC(=O)CCl)c(OCC)cc1NC(C)=O | -3.67% | –
COC(=O)c1ccc(CN2CCC(CO)(Cc3ccc(OC)cc3)CC2)cc1 | -3.6% | –
CCCC(=O)Nc1ccc2c(c1)nc(CCNC(=O)c1ccco1)n2C | -7.12% | –
COc1ccccc1N(CC(=O)Nc1ccc(C)cc1Cl)S(=O)(=O)c1cccs1 | 3.97% | –
COC(=O)c1c(NC(=O)CN2C(=O)NC(CCc3ccccc3)C2=O)sc2c1CCCCC2 (configuration not stated) | -21.8% | –
O=c1c(-c2ccc(Cl)cc2)[n+]([O-])c2ccccc2n1OCc1nc2ccccc2[nH]1 | -4.37% | –
COC(=O)CCNC(=O)c1ccc2[nH]c(C)c(C)c2c1 | -8.44% | –
CC(=O)NC(CC(=O)Nc1ccc(S(=O)(=O)N2CCOCC2)cc1)c1ccccc1 (configuration not stated) | 21.1% | –
